Assay results published in ChEMBL document CHEMBL3988442, “University of Dundee, Small-Polar-MMV Screening Library” (2021).
Screen size: about 48,000 compounds; about 13,000 (27%) showed an effect of 50% or more. The list shows a part of the results.

System: Wolbachia pipientis
Test: Anti-Wolbachia Cell-Based Screen
Format: functional
Parameters: scale not given: in the data most compounds retested in dose-response had high values
Details: 5 µM

| SMILES | Percent Effect [%] |
| --- | --- |
| CCC(C)n1cnc(S(=O)(=O)N(C)C)c1 (stereo unspecified) | -2.659 |
| CSCCC1CC(=O)Nc2cc(O)c(C)cc21 (stereo unspecified) | 3.121 |
| CCn1cc(CN2CCCN(C(=O)CCc3cccs3)CC2)cn1 | 101.9 |
| CC(C1CCN(Cc2cnn(C)c2C2CC2)CC1)N1CCCC1 (stereo unspecified) | 22.88 |
| C[C@H]1CN(C)C[C@@]12COCCN(C(=O)Cc1ccccc1)C2.O=C(O)C(F)(F)F | 7.732 |
| CNC(=O)COC1COC2(CCN(Cc3cccnc3)CC2)C1.O=C(O)C(F)(F)F (stereo unspecified) | 120 |
| CCC(C)(C)NC(=O)CN(Cc1cccc(O)c1)C1CCC(O)CC1 (stereo unspecified) | -0.7077 |
| COc1ccc(C2=CCN(C(=O)C3CC(=O)N(C4CC4)C3)CC2)cc1 (stereo unspecified) | -2.251 |
| CCOc1ccccc1-n1c(C2CC(=O)N(C)C2)n[nH]c1=O (stereo unspecified) | 114.8 |
| COc1ccc(C2(NCc3c(C)nc4c(C)cccn34)CCCC2)cc1.O=C(O)CC(O)(CC(=O)O)C(=O)O | 147.1 |
| COc1c(C2CCCN2C(=O)c2sccc2C#N)c(C)nn1C (stereo unspecified) | -24.73 |
| Cc1ccc(C)c(SCC(=O)Nc2cccc(C(=O)N(C)C)n2)c1 | -1.523 |
| CCN(CC)CCNC(=O)c1ccc(-n2ccc3ccccc32)s1 | 94.19 |
| CN(Cc1nnc(-c2ccco2)o1)C1CCCN(c2cccnn2)C1 (stereo unspecified) | 5.287 |
| Cc1nnc(N(CCC#N)CCC#N)s1 | 120.1 |
| CCc1nc(C2CCCN(C(=O)NC3CC3)C2)no1 (stereo unspecified) | 109.2 |
| CCCc1nnsc1C(=O)NCC1CCN(S(C)(=O)=O)CC1 | -2.324 |
| CC(=O)NC1CCCN(C(=O)NCc2ccc(-c3ccn[nH]3)cc2)C1 (stereo unspecified) | 11.01 |
| Cc1nc(CN2C(=O)C[C@H]3[C@H]2CCN3C2CCOC2)cs1.O=C(O)C(F)(F)F (stereo partly specified) | 104.4 |
| C=Cc1cccc(CN2CCCn3nc(CNS(C)(=O)=O)cc3C2)c1 | 10.79 |
| O=C(c1ccc(O)nc1)N1CCc2ccc(O)cc2C1 | -1.234 |
| CC(=O)Nc1nc(CN(C)CC2CCCN2c2cccnn2)cs1 (stereo unspecified) | 10.35 |

| SMILES | Percent Effect [%] |
| --- | --- |
| CCc1n[nH]c(C2CN(C(=O)c3cnn(CC)c3)CCO2)n1 (stereo unspecified) | 143.5 |
| CC(C)c1noc(C(C)N2CCN(CCN3CCCC3=O)CC2)n1 (stereo unspecified) | -2.358 |
| CC(C)c1cc(NC2CCCN(C(=O)c3cccs3)C2)ncn1 (stereo unspecified) | -8.38 |
| CS(=O)(=O)N1CCN(c2ccc(Nc3ccccn3)nn2)CC1 | 2.595 |
| CN(C)C(=O)COC1COC2(CCN(CC3CC3)CC2)C1.O=C(O)C(F)(F)F (stereo unspecified) | -29.66 |
| COCC(=O)N1CCC2(CC1)CC(N1CCN(C)CC1)CO2 (stereo unspecified) | -3.796 |
| O=C(C1CCCN(Cc2cccc(F)c2)C1)N1CCc2sccc2C1 (stereo unspecified) | 1.206 |
| CN(C)C(=O)N1CCc2c(COCC3CC3)cncc2C1 | -21.89 |
| O=C(c1ccccc1)N1CCCN(C(=O)c2ncncc2Cl)CC1 | 22.3 |
| Cc1cc(-c2nn(C)c(Cl)c2CN2CCOC(C(=O)O)C2)no1 (stereo unspecified) | -7.215 |
| CC(C)S(=O)(=O)CC(=O)N1CCCC(n2ccnc2)C1 (stereo unspecified) | 0.06667 |
| COC(=O)CCCC(=O)N1CCCCC1c1ccc(F)cc1 (stereo unspecified) | -3.374 |
| Cc1ccccc1C1(CNc2nnc(C)c(C)c2C#N)CCOCC1 | 10.33 |
| NC(=O)c1ccc(N2CCCCC2)c(NC(=O)c2ccc(Br)cc2)c1 | 7.886 |
| CCCc1n[nH]c(C2CN(C(=O)c3cc(F)ccc3OC)CCO2)n1 (stereo unspecified) | -4.099 |
| CC(=O)NC[C@]1(O)CCN(C(=O)c2ccc(C)c(F)c2)C[C@H]1O | 111.8 |
| CN(C)c1ncccc1CNC(=O)N(Cc1ccccc1F)C1CC1 | 8.051 |
| O=c1[nH]c(CN2CCN(CC(F)(F)F)CC2)nc2ccccc12 | -9.937 |
| Cc1nc(CN2CCCC(NCc3ccc(Cl)s3)C2)no1 (stereo unspecified) | 105.2 |
| COCCNc1nnc(-c2ccc(C)nc2)s1 | 135.2 |
| O=C(O)C(F)(F)F.O=C(O)C(F)(F)F.O=C(c1ccsc1)N1CCC2(CC1)COCCN(Cc1ccncc1)C2 | 15.81 |
| c1ccc(OCCN2CCCC(c3noc(C4CC4)n3)C2)cc1 (stereo unspecified) | -2.8 |

| SMILES | Percent Effect [%] |
| --- | --- |
| O=C([C@H](O)c1ccccc1)N1CCN(c2cccc(Cl)c2)C(=O)C1 | -7.931 |
| COC(C)(C)C(=O)N1Cc2cnc(C(C)(C)C)nc2C1 | 5.24 |
| Cc1ncnc2c1CCN(CC1CCOC1)CC2.O=C(O)C(F)(F)F (stereo unspecified) | 17.43 |
| CO[C@@H]1CCN(Cc2nccs2)C[C@@H]1Cc1ccccc1.O=C(O)C(F)(F)F | -16.15 |
| Cc1nc(CN2CCC(O)(c3ccccc3F)CC2)c2ccccn12.O=C(O)CC(O)(CC(=O)O)C(=O)O | 94.96 |
| CCc1csc(CCNC(=O)C2CC(=O)N(C(C)C)C2)n1 (stereo unspecified) | 2.498 |
| Cc1cccc(OC2CCN(C(=O)NCCn3ccnc3)CC2)c1C | -9.4 |
| COc1ccc2nnc(CCC(=O)Nc3nc4c(s3)CCCCC4)n2n1 | 106.8 |
| Cc1cc(C)c2nc(CN3CCOCC(O)C3)cc(O)c2c1 (stereo unspecified) | -68.16 |
| CCc1noc(CN2CCCN(Cc3cccs3)CC2)n1 | 74.2 |
| CC1CN(C(=O)C2(c3cccc(F)c3)CCOCC2)CCO1 (stereo unspecified) | -11.59 |
| Cc1cc(=O)n2ncnc2n1CC(O)c1ccccc1 (stereo unspecified) | -22.33 |
| Cc1ccc(O)c(C(=O)N2CCC(CNC(=O)OC(C)(C)C)C2)c1 (stereo unspecified) | 18.78 |
| CC(=O)NCC(=O)N1Cc2nccn2CC(CN(C)C(C)C)C1.O=C(O)C(F)(F)F (stereo unspecified) | -7.594 |
| CN(C)c1nc2c(c(NCc3cc(O)ncn3)n1)CCCC2 | 14.14 |
| Cc1n[nH]c(C)c1CCC(=O)NCC1CCOc2ccccc2C1 (stereo unspecified) | -7.064 |
| CN1CCC(CO[C@H]2CN(C(=O)c3cccn3C)[C@@H]3COC[C@H]23)CC1 | -44.74 |
| CN1CCc2nc3cc(C(=O)NCc4cccs4)ccc3c(=O)n2CC1 | 76.54 |
| CC1(Cc2ccc3c(c2)OCO3)CCCN(S(=O)(=O)N2CCCC2)C1 (stereo unspecified) | -20.92 |
| Cc1cn(Cc2ccc(F)c(F)c2)nc1N | 106.9 |
| CCOc1cccc(NCc2cnc(N3CCN(C)CC3)nc2)n1 | 6.944 |
| Cc1ccc(CC(=O)N2CCOC(c3nc(C)n[nH]3)C2)cn1 (stereo unspecified) | 12.26 |
